Source: PubChem BioAssay (EPA / NIEHS)
Active and inactive are the calls of the source. Rule for the calls: active = hit-call score of the fitted dose curve at least 0.9, where 1 is the maximum; inactive = score below 0.9.

Tests used:
[1] = ATG_ISRE_CIS: Attagene CIS-FACTORIAL HepG2 Assay for human Interferon Regulatory Factor 1 (IRF1) binding to an Interferon-Stimulated Response Element (ISRE) (AID 2282948); settings: HepG2 ISRE cis-reporter (Attagene), mRNA transcription readout; actives raise or lower the signal
Procedure, shortened: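 Signal reflects induction or loss of ISRE-linked reporter mRNA in transiently transfected HepG2 cells after a 24 h treatment, detected by fluorescent RT-PCR fragments on capillary electrophoresis and normalised to DMSO.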

[2] = ATG_M_32_CIS: Attagene CIS-FACTORIAL HepG2 Assay for M32 Transcription Factor (Internal Marker) (AID 2282949); settings: HepG2 Attagene cis-factorial M32 reporter, mRNA; actives raise or lower the signal;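 note: background control marker of the multiplexed CIS panel rather than a real target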
Procedure, shortened: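 Using DMSO as baseline, bidirectional curve fits were applied to reporter mRNA signals. These came from transiently transfected HepG2 cells exposed for 24 h, with RNA analysed by RT-PCR, FAM primer extension, HpaI digestion and CE.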

[3] = ATG_M_06_CIS: Attagene CIS-FACTORIAL HepG2 Assay for M06 Transcription Factor (Internal Marker) (AID 2282950); settings: HepG2 Attagene CIS-FACTORIAL M06 internal marker reporter; actives raise or lower the signal
Procedure, shortened: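 Steps: transfect HepG2 with multiplexed cis-element reporter constructs; dose chemical 24 h; extract RNA with DNase treatment; reverse-transcribe, PCR-amplify, 6-FAM label, HpaI digest; separate fragments by capillary electrophoresis. Activity fitted both directions versus DMSO.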

[4] = target: Hypoxia-inducible factor 1-alpha (Homo sapiens) (UniProt Q16665); assay: ATG_HIF1a_CIS: Attagene CIS-FACTORIAL HepG2 Assay for human Hypoxia Inducible Factor 1 (HIF1A) (AID 2282951); settings: HepG2 Attagene cis-factorial HIF1a reporter transcription; actives raise or lower the signal
Sequence of Hypoxia-inducible factor 1-alpha (Homo sapiens) (Q16665 whole entry, looked up): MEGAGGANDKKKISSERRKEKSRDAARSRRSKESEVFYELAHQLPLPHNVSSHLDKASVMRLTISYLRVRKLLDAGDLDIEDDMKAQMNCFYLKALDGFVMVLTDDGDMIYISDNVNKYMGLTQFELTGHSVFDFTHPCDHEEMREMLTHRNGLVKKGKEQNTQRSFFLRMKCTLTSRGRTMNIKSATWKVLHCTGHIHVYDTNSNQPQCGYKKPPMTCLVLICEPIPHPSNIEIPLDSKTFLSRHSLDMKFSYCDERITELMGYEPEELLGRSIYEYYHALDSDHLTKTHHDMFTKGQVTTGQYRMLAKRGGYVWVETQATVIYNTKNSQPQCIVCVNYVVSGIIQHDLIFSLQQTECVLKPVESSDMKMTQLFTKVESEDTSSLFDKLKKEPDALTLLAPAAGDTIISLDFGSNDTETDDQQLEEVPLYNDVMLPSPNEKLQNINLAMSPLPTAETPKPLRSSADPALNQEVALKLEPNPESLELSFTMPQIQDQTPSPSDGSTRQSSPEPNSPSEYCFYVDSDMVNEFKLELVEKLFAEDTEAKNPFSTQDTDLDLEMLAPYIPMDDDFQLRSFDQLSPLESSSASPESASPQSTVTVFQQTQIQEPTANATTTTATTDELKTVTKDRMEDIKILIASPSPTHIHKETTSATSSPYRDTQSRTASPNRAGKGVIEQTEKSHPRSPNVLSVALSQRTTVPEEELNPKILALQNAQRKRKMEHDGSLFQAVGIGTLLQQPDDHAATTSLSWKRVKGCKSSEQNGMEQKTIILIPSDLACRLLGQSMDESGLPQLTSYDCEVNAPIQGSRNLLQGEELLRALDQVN
Procedure, shortened: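 HepG2 cells transiently transfected with multiplexed cis-promoter reporter units; reporter mRNA read 24 h after dosing by RT-PCR, 6-FAM primer-extension labelling, HpaI digestion and capillary electrophoresis. Bidirectional fit versus DMSO baseline.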

[5] = target: Hepatocyte nuclear factor 6 (Homo sapiens) (UniProt Q9UBC0); assay: ATG_HNF6_CIS: Attagene CIS-FACTORIAL HepG2 Assay for human Hepatocyte Nuclear Factor 6 (HNF6) (AID 2282952); settings: HepG2 Attagene cis-factorial HNF6 reporter transcription; actives raise or lower the signal
Sequence of Hepatocyte nuclear factor 6 (Homo sapiens) (Q9UBC0 whole entry, looked up, the tested form may be a part): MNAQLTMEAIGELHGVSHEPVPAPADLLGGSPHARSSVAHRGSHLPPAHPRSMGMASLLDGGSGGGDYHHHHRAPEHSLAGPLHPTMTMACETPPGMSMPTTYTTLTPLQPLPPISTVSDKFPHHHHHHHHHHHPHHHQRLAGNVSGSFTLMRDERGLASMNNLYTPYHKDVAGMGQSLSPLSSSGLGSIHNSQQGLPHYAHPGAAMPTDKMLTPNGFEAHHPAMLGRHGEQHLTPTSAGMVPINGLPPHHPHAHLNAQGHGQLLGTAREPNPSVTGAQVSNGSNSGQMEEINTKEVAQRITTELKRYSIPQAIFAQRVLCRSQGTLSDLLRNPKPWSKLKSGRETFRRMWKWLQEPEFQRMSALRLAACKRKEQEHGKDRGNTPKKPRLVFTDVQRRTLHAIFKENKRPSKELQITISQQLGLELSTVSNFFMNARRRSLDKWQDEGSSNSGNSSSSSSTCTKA
Procedure, shortened: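 Readout: fluorescent reporter-transcript fragments resolved by capillary electrophoresis after RT-PCR, reflecting endogenous factor activity in transfected HepG2. Exposure 24 h. Gain or loss of signal fitted bidirectionally against DMSO.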

[6] = target: Heat shock factor protein 1 (Homo sapiens) (UniProt Q00613); assay: ATG_HSE_CIS: Attagene CIS-FACTORIAL HepG2 Assay for human Heat Shock Transcription Factor 1 (HSE) (AID 2282953); settings: HepG2 HSE cis-reporter, Attagene RNA transcription; actives raise or lower the signal
Sequence of Heat shock factor protein 1 (Homo sapiens) (Q00613 whole entry, looked up, the tested form may be a part): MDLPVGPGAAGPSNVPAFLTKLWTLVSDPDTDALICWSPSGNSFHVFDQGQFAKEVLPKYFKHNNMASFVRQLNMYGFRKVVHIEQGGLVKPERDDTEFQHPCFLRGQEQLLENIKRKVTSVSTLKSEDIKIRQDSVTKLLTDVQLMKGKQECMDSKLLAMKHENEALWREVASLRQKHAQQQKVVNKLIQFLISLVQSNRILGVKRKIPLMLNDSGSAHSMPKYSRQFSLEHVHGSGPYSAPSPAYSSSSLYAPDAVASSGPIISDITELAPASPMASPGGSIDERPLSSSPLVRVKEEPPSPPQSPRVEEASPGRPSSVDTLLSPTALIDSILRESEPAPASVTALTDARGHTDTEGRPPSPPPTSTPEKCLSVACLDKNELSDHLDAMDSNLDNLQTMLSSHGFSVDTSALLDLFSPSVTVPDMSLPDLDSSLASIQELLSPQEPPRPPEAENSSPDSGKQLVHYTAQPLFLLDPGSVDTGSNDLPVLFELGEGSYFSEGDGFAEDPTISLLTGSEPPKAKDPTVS
Procedure, shortened: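 Cells were transfected with cis-element-driven reporter constructs, dosed for 24 h, then total RNA was reverse-transcribed and reporter cDNA amplified, FAM-labelled and digested with HpaI. Fragments were resolved by capillary electrophoresis; gain or loss was fitted against DMSO.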

[7] = ATG_MRE_CIS: Attagene CIS-FACTORIAL HepG2 Assay for human Metal Responsive Element (MRE) (AID 2282954); settings: HepG2 MRE cis-reporter transcription, Attagene multiplex; actives raise or lower the signal
Procedure, shortened: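 Readout: capillary electrophoresis of 6-FAM-labelled, HpaI-digested RT-PCR reporter products. System: HepG2 cells carrying transient multiplexed cis reporters, dosed 24 h. Analysis: bidirectional fit, DMSO baseline.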

[8] = ATG_PBREM_CIS: Attagene CIS-FACTORIAL HepG2 Assay for human Phenobarbital-responsive Enhancer Module (PBREM) (AID 2282955); settings: HepG2 PBREM cis-reporter, Attagene multiplexed transcription; actives raise or lower the signal
Procedure, shortened: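 HepG2 cells transiently transfected with multiple cis-regulated reporter transcription units; endogenous factor activity at the PBREM element measured as reporter mRNA 24 h after dosing, via RT-PCR and capillary electrophoresis of fluorescent fragments; bidirectional fitting versus DMSO.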

[9] = target: Paired box protein Pax-6 (Homo sapiens) (UniProt P26367); assay: ATG_Pax6_CIS: Attagene CIS-FACTORIAL HepG2 Assay for human Paired Box 6 (PAX6) (AID 2282956); settings: HepG2 CIS-FACTORIAL PAX6 reporter transcription, RNA readout; actives raise or lower the signal
Sequence of Paired box protein Pax-6 (Homo sapiens) (P26367 whole entry, looked up): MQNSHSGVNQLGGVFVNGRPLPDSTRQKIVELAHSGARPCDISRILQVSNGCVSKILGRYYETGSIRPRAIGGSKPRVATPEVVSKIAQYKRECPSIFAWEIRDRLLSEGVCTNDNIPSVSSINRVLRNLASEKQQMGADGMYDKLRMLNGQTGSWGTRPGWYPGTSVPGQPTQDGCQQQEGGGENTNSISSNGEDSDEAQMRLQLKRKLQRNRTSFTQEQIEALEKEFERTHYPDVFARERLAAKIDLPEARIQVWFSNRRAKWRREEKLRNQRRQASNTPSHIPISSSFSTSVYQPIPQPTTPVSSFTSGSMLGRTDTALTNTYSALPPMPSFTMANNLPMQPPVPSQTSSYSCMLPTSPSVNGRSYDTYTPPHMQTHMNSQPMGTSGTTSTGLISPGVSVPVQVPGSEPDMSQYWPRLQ
Procedure, shortened: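 Values derive from bidirectional curve fitting of reporter mRNA signal relative to DMSO. HepG2 cells bearing transfected cis-regulated MRTUs were exposed for 24 h; transcripts were read by RT-PCR and capillary electrophoresis.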

Row | SMILES | outcome [1] | outcome [2] | outcome [3] | outcome [4] | outcome [5] | outcome [6] | outcome [7] | outcome [8] | outcome [9] | AC50 [4] | AC50 [1] | AC50 [6] | AC50 [7] | AC50 [8] | AC50 [9] | AC50 [5]
1 | O=C(NS(=O)(=O)/C=C/c1cccs1)c1ccc(F)cc1Br | inactive | inactive | inactive | inactive | inactive | inactive | inactive | inactive | inactive |  |  |  |  |  |  | 
2 | C/C=C/C=C/C(=O)O | inactive | inactive | inactive | inactive | inactive | inactive | inactive | inactive | inactive |  |  |  |  |  |  | 
3 | Cc1cc(Cc2ccc(N)c(C)c2)ccc1N | inactive | inactive | inactive | inactive | inactive | inactive | inactive | inactive | inactive |  |  |  |  |  |  | 
4 | NC1CCCCC1 | inactive | inactive | inactive | inactive | inactive | inactive | inactive | inactive | inactive |  |  |  |  |  |  | 
5 | CCCCC(CC)CO (stereo not drawn) | inactive | inactive | inactive | inactive | inactive | inactive | inactive | inactive | inactive |  |  |  |  |  |  | 
6 | O=NO | inactive | inactive | inactive | inactive | inactive | inactive | inactive | inactive | inactive |  |  |  |  |  |  | 
7 | CCCCCCCC(=O)OC | inactive | inactive | inactive |  | inactive | inactive | inactive | inactive | inactive | 68.3 µM (active) |  |  |  |  |  | 
8 | CCc1cc(C2=C(C(=O)O)N(c3ccccc3C(F)(F)F)S(=O)(=O)c3ccccc32)cc2c1OCO2 |  | inactive | inactive | inactive | inactive |  |  |  | inactive |  | 149 µM (active) | 154 µM (active) | 58.5 µM (active) | 19.8 µM (active) |  | 
9 | CCCCc1nc2cccnc2n1Cc1ccc(-c2ccccc2-c2nnn[nH]2)cc1 | inactive | inactive | inactive | inactive | inactive | inactive | inactive | inactive | inactive |  |  |  |  |  |  | 
10 | C/C=C/c1ccc(OC)cc1 | inactive | inactive | inactive | inactive | inactive | inactive | inactive | inactive | inactive |  |  |  |  |  |  | 
11 | c1ccc2occc2c1 | inactive | inactive | inactive | inactive | inactive | inactive | inactive | inactive | inactive |  |  |  |  |  |  | 
12 | Cc1occc(=O)c1O | inactive | inactive | inactive | inactive | inactive | inactive | inactive | inactive | inactive |  |  |  |  |  |  | 
13 | Cc1ccc(C(C)(C)C)c(O)c1 |  | inactive | inactive | inactive | inactive | inactive |  |  |  |  | 138 µM (active) |  | 145 µM (active) | 150 µM (active) | 152 µM (active) | 
14 | CCCCCCCCCCCCCCOS(=O)(=O)O | inactive | inactive | inactive | inactive | inactive | inactive | inactive | inactive | inactive |  |  |  |  |  |  | 
15 | COC(=O)CCCC(=O)OC | inactive | inactive | inactive | inactive | inactive | inactive | inactive | inactive | inactive |  |  |  |  |  |  | 
16 | COc1ccc(OC(F)(F)F)cc1CN[C@H]1CCCN[C@H]1c1ccccc1 | inactive | inactive | inactive | inactive | inactive |  | inactive | inactive | inactive |  |  | 2.74 µM (active) |  |  |  | 
17 | Nc1nc(=S)c2[nH]cnc2[nH]1 | inactive | inactive | inactive | inactive | inactive | inactive | inactive | inactive | inactive |  |  |  |  |  |  | 
18 | O=C(O)CN(CC(=O)O)CC(=O)O | inactive | inactive | inactive | inactive | inactive | inactive | inactive | inactive | inactive |  |  |  |  |  |  | 
19 | O=C1OC(c2ccc(O)cc2)(c2ccc(O)cc2)c2ccccc21 |  | inactive | inactive |  |  |  |  |  |  |  | 70.1 µM (active) | 146 µM (active) | 45.1 µM (active) | 4.42 µM (active) | 36.6 µM (active) | 133 µM (active)
20 | CC(C)c1cccc(C(C)C)c1NC(=O)NS(=O)(=O)c1cc(C(C)(C)O)co1 | inactive | inactive | inactive | inactive | inactive | inactive | inactive |  | inactive |  |  |  |  |  |  | 
21 | Cc1cc(SC2=C(O)C[C@@](CCc3ccc(N)cc3)(C(C)C)OC2=O)c(C(C)(C)C)cc1CO | inactive | inactive | inactive | inactive | inactive | inactive | inactive |  | inactive |  |  |  |  |  |  | 
22 | CN(C)CCCN1c2ccccc2Sc2ccc(Cl)cc21 | inactive | inactive | inactive |  |  |  |  | inactive |  |  |  |  | 15.5 µM (active) |  | 15.9 µM (active) | 20.8 µM (active)
